GALK inhibitor: qHTS Assay for Inhibitors of Human Galactokinase (GALK); P51570; Purified GALK, Kinase-Glo residual ATP luminescence; Potency, µM (series often up to 57.5 µM), for inactives: at the top dose activity change, negative = inhibition, hits mostly inhibitors; 0.007% of 270,000 active; note: potency is the fitted concentration of half-maximal effect
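Galactose (100 uM) and ATP (35 uM) were turned over by 5 nM GALK for 1 h at RT. Kinase-Glo Plus then converted the remaining ATP into a luminescent signal.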
RORg inh: qHTS for inhibitors of ROR gamma transcriptional activity; Nuclear receptor ROR-gamma (Mus musculus), P51450; Drosophila S2 Gal4-RORgamma UAS-luciferase reporter, 20 h; Potency, µM (highest dose often 53.6 µM), inactives show at the top dose activity change, negative = inhibition, usual class: inhibitors; 5.4% of 310,000 active; note: potency is the fitted concentration of half-maximal effect; nearly all actives have a fitted effect of over 60% in size
Target sequence (P51450 whole entry, looked up, the tested form may be a part): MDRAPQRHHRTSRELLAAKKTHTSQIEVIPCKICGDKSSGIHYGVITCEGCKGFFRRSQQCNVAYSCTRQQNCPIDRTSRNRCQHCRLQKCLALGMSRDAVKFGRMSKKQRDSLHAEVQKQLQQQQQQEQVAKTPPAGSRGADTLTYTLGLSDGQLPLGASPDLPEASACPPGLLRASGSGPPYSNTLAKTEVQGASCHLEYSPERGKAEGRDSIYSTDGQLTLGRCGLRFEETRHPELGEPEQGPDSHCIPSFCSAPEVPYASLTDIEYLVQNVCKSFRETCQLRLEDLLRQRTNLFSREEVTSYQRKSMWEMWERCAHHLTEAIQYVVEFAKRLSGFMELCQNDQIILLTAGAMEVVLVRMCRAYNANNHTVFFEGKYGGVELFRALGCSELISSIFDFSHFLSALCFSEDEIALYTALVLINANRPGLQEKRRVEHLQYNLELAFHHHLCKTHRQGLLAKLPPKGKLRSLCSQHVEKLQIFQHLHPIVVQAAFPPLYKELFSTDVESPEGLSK
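Drosophila S2 cells stably expressing Gal4-DBD/mouse RORγ fusion under metallothionein promoter plus UAS-luciferase; compound 1 h, then 700 uM CuSO4 induction for 20 h at ambient temperature; inhibition read as reduced luminescence.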
Gal4-VP16 FLuc: VP16 counterscreen qHTS for inhibitors of ROR gamma transcriptional activity; AID 2546, 2010; Potency, µM (series often up to 53.6 µM), for inactives: at the highest dose activity, negative = inhibition, most hits filed as inhibitors; Drosophila S2 Gal4-VP16 UAS-luciferase, luminescence, 20 h; 3.5% of 310,000 active;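 note: Gal4-VP16 expression switched on by copper sulfate through the metallothionein promoter; potency is the fitted concentration of half-maximal effect; nearly all actives have a fitted effect of over 50% in size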
TrxR1 inh: qHTS Assay for Inhibitors of Mammalian Selenoprotein Thioredoxin Reductase 1 (TrxR1): qHTS; Thioredoxin reductase 1, cytoplasmic (Rattus norvegicus), O89049; recombinant rTrxR1, NADPH fluorescence consumption, selenite substrate; Potency, µM (doses to about 114 µM), for the others: top-dose activity change, negative = inhibition, usual class: inhibitors; 1% of 390,000 active; AID 588453, 2011; note: potency is the fitted concentration of half-maximal effect; nearly all actives have a fitted effect of over 65% in size
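Rat TrxR1 (90 nM in the dispensed reagent) was pre-reduced with 400 uM NADPH for 5 min at room temperature, then incubated with compound for 15 min. After 400 uM selenite was added, NADPH fluorescence (Ex 340/Em 450 nm) was followed for 8 min.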
FBPA coupling cs: qHTS Assay for Inhibitors of Fructose-1,6-bisphosphate Aldolase from Giardia Lamblia: Coupling assay counterscreen; coupling enzyme system counterscreen, AmpLite Red fluorescence; activity change, negative = inhibition, % at 58.2 µM, hits read low; 0.67% of 290,000 active; in the data active = activity change below about -30%
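Final compound at 57.5 uM, incubated 10 min at RT with coupling enzyme reagent (glyceraldehyde-3-phosphate), then 20 min with substrate and AmpLite Red detection. Fluorescence read at 525/598 nm; tests interference with the coupling assay, not aldolase inhibition.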
TrxR1 substrate: qHTS Assay for Substrates of Mammalian Selenoprotein Thioredoxin Reductase 1 (TrxR1): qHTS; Thioredoxin reductase 1, cytoplasmic (Rattus norvegicus), O89049; purified TrxR1 substrate turnover, NADPH consumption readout; Potency, µM (doses to about 114 µM), without a hit: at the top dose activity change, negative = substrate turnover; 0.01% of 390,000 active; AID 588456, 2011; note: potency is the fitted concentration of half-maximal effect; nearly all actives have a fitted effect of over 50% in size
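Rat TrxR1, dispensed at 90 nM, was prereduced with 400 uM NADPH (final) for 5 min at ~22 deg C, then incubated with compound 15 min before 400 uM selenite. A first-read NADPH fluorescence drop versus no-compound background flagged substrates.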
Starred values were filed as active, the others as inactive; ? = inconclusive; . = no result given; ! = a repeat was not active; [ ] = dose if it differs, or a comment. Shown are actives, neighbours in structure and some others; about 5.9% of the full set was active somewhere. Unless noted, calls come from the whole dose curve; as a rule, active = well fitted curve in the direction sought with a large enough effect; inconclusive = small, poorly fitted or top-dose-only effect, or another doubt; inactive = no such curve, though single readings can be large; an effect the other way counts as inactive or inconclusive. % is set by controls: 0 for no effect and ±100 for the full control effect.

SMILES | GALK inhibitor | RORg inh | Gal4-VP16 FLuc | TrxR1 inh | FBPA coupling cs | TrxR1 substrate
COc1ccc(CCNS(=O)(=O)c2c(C)[nH]c(C)c2C(=O)N2CCCCC2)cc1OC | 0.1% | -7.1% | ? | 31.9% | 0.5 | 12.4%
C[C@]12C(=O)N(c3cccc(F)c3)C(=O)N1[C@H]1c3ccccc3OC[C@@H]1[C@H]2c1ccccc1 | . | . | . | 29.7% | . | 5.0%
Cc1ccc(/C=C2\SC(=S)N(CCCC(=O)NC3CCCC3)C2=O)cc1 | 5.2% | 1.58µM* | ? | -0.2% | -3.6 | -1.1%
COCCNC(=O)c1ccc(CS(=O)(=O)c2c(Cl)cccc2Cl)o1 | -0.1% | 8.0% | 10.5% | -1.2%[57.1 µM] | 0.2 | 10.9%[57.1 µM]
O=C(N/N=C/c1ccc([N+](=O)[O-])s1)c1ccccc1 | 11.5% | 0.794µM* | 1.26µM* | -17.3% | -2.0 | -6.0%
Cc1c(C)n(Cc2ccccc2)c2ncnc(NN)c12 | -4.0% | ? | 15.8µM* | 14.8% | -5.4 | 7.9%
O=C(N/N=C/c1ccc(-c2cccc([N+](=O)[O-])c2)o1)c1ccc([N+](=O)[O-])cc1 | 0.5% | 2.51µM* | 5.01µM* | 15.4%[57.1 µM] | -3.1 | -6.4%
c1ccc(-c2cc3c(ccc4nonc43)nn2)cc1 | 2.2% | 13.6% | 5.8% | 17.9%[57.1 µM] | 2.2 | 22.5%[57.1 µM]
CN1CCCN(C(=O)C2CCC(C(=O)N3CCCN(C)CC3)CC2)CC1 (stereo unspecified) | 7.3% | 0.9% | -0.1% | 13.6% | 0.4 | 5.4%[57.1 µM]
C/C(=N/NC(=O)c1ccc2c(c1)OCO2)c1ccc(Br)s1 | 3.9% | 2.82µM* | ? | 12.3% | -0.1 | -2.0%
C/C(=N\O)c1ccc(Cl)c(Cl)c1 | 0.2% | 1.3% | -13.1% | -1.1%[57.1 µM] | 1.3 | 6.1%[57.1 µM]
CC1CCN(C(=O)CCNS(=O)(=O)c2ccc3c(c2)oc(=O)n3C)CC1 | 7.7% | -15.9% | -0.1% | -7.1% | . | -10.8%
Cc1oc(=O)c(NC(=O)c2cccc(Cl)c2)cc1C(=O)c1ccccc1 | -2.5% | 4.47µM* | 5.01µM* | 35.5µM* | -2.5 | 3.0%
Cc1cc(C(=O)NNC(=S)Nc2cccc(C(F)(F)F)c2)nn1C | 4.3% | 15.8µM* | 11.2µM* | -0.2% | . | -1.9%
O=C(/C=C/c1cccc(O)c1)c1cccnc1 | -0.2% | 8.91µM* | ? | ? | -0.2 | -5.4%
O=C1C(=C(I)I)c2ccccc2-c2ccccc21 | . | . | . | 0.891µM* | . | -29.3%[57.1 µM]
CCc1nnc(NS(=O)(=O)c2ccc(NC(=O)c3ccccc3)cc2)s1 | -3.5% | -1.0% | 0.1% | 28.1% | 3.1 | 2.4%
CNC(=S)N/N=C(\C)c1ccc(Cl)c(Cl)c1 | 3.5% | 2.82µM* | 7.08µM* | 16.2%[57.1 µM] | 2.5 | -6.9%
CCOc1ccc(C2C3=C(CCCC3=O)Nc3ccc4ncccc4c32)cc1 (stereo unspecified) | 0.4% | -5.3% | 6.4% | ? | -2.4 | -10.5%
On1onc2c3cc(-c4ccccc4)nc3ccc21 | -5.4% | 7.94µM* | 10µM* | -3.9% | -11.9 | -5.8%
Cc1c(N)cc(N)cc1C(=O)O | -0.1% | -34.4% | -11.1% | 2.2% | -34.7* | 2.4%
Cc1onc(-c2ccccc2)c1C(=O)NNC(=O)c1ccccc1O | . | . | . | 7.2% | . | -2.5%
O=C(O)c1ccc(NC2=C(Cl)C(=O)c3ccccc3C2=O)cc1 | 8.0% | ? | 5.1% | 0.501µM* | 19.0 | -4.8%
CCC1CCCCN1c1cc(C)nc2cc(-c3cccc(C)c3)nn12 (stereo unspecified) | -1.5% | 10µM* | -27.1% | 65.9%[57.1 µM] | -4.2 | 17.9%
Cc1oc(-c2ccc(Cl)cc2)nc1CS(=O)CC(=O)NC1CCCCCC1 (stereo unspecified) | 0.0% | 3.0% | 3.2% | ? | . | -3.4%
SMILES | GALK inhibitor | RORg inh | Gal4-VP16 FLuc | TrxR1 inh | FBPA coupling cs | TrxR1 substrate
Cc1ccc(C(=O)Nc2ccc3c(c2)CCC3)o1 | -0.2% | ? | 12.6µM* | 8.0% | -16.5 | 8.6%
COC(=O)C1=C(C)NC(=O)/C1=C\c1ccco1 | -0.9% | -28.9% | -2.5% | ? | -0.2 | -2.2%
Oc1c(C=Nc2cccc3cccnc23)sc2ccccc12 | 1.7% | 1.78µM* | 1.41µM* | . | -12.7 | .
CCCCS(=O)(=O)Nc1ccc(C)cn1 | -1.1% | 14.4% | 5.5% | -13.5% | -50.8* | 121.3%
Cc1ccc(N2C(=O)[C@@H]3CSC(c4ccc(F)cc4)N3C2=O)cc1 (stereo partly specified) | . | . | . | 4.6% | . | -2.3%
CC(C)CCNC(=O)CSc1nc2ccsc2c(=O)n1Cc1ccccc1Cl | . | . | . | 17.9%[57.1 µM] | . | 3.1%[57.1 µM]
CC(C)[C@@H](OCc1ccccc1)[C@H](C)/C=N\O[C@@H](C)c1cn([C@H](CO)Cc2ccccc2)nn1 | . | -8.7%[10 µM] | 1.1%[10 µM] | . | -0.9 | .
N#Cc1c(Nc2ccccc2)s[nH]c1=O | 3.3% | ? | 11.2µM* | -20.8%[57.1 µM] | 8.7 | 2.4%[57.1 µM]
Cc1cc(C)c2c(c1)C1C=CCC1C(c1ccc(S(=O)(=O)N3CCOCC3)cc1)N2 (stereo unspecified) | 5.7% | 14.1% | -1.7% | 12.5% | 1.6 | -2.8%
COc1cc(/C=N/Nc2ncc(C(F)(F)F)cc2Cl)cc(OC)c1O | 1.2% | 11.2µM* | 20µM* | -16.2% | -2.2 | -15.4%
Cc1nc([N+](=O)[O-])c(NCCO)n1Cc1ccccc1 | 4.7% | -0.4% | 1.0%[10 µM] | -1.6%[57.1 µM] | 0.9 | 4.4%[57.1 µM]
COc1ccc(CC(=O)OCC(=O)NCc2ccc(C)cc2)cc1OC | . | . | . | 17.8%[57.1 µM] | . | 9.2%[57.1 µM]
C=CCOc1ccc(/C=C2\SC(=S)N(N3CCOCC3)C2=O)cc1 | 3.3% | -1.6% | 1.2% | 34.2%[57.1 µM] | 1.1 | 8.0%[57.1 µM]
O=Cc1cccc(Oc2ccc([N+](=O)[O-])cc2[N+](=O)[O-])c1 | 13.0% | 14.1µM* | 3.2% | -9.3% | -17.2 | 2.6%
CCOc1ccc(OC(=O)c2sc3ncn(Cc4cccc(F)c4)c(=O)c3c2C)cc1 | . | . | . | 21.2%[57.1 µM] | . | 3.9%[57.1 µM]
CCCn1c(C)cc(C)c(C#N)c1=O | -0.2% | -4.4% | -4.8% | 5.8% | -0.4 | 2.7%
COc1ccccc1C(=O)Nc1nnc(-c2ccc3c(c2)CCCC3)o1 | 2.0% | 0.4% | 3.98µM* | 21.1% | 18.5 | 4.4%

Bioassay records deposited in PubChem by National Center for Advancing Translational Sciences (NCATS).
